# Calls of active or inactive are those of the source.
# Tests used:
# [1] = tested on: Plasmodium falciparum Sir2 (PF13_0152, Sir2A); assay: Plasmodium falciparum Sir2A binding compounds – biochemical, small-molecule microarray, 635 nm fluorescence, primary screen (AID 1098); details: fluorescence 635 nm, higher = more signal;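 also: score merges spot fluorescence intensity with its signal-to-noise ratio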
# [2] = probe aDKK1 binding to arrayed compounds – biochemical, biotinylated probe, 635/667 nm fluorescence, primary screen (AID 1099); details: small-molecule microarray, higher = more signal;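 also: score merges 667nm spot fluorescence with signal to noise across triplicate slides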
# [3] = probe aCHRDL2 binding to arrayed compounds – biochemical, biotinylated probe, 635/667 nm fluorescence, primary screen (AID 1100); details: small-molecule microarray, higher = more signal
# [4] = change in splice reporter luminescence, either direction, cell-based, HEK293, spliceosome inhibition project, primary screen (AID 1101); details: HEK293 splicing luciferase reporter, 24 h, higher = more signal, called active from +8 up or from −8 down;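 also: HEK293 cells carrying a splicing-competent luciferase reporter gene; test concentration not given here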
# [5] = biological target: Fibroblast growth factor 10 (Homo sapiens) (UniProt O15520); assay: compounds binding fibroblast growth factor 10 – biochemical, small-molecule microarray, 635 nm fluorescence, primary screen (AID 1102); details: FGF10 binding, fluorescence 635 nm, higher = more signal
# Sequence of Fibroblast growth factor 10 (Homo sapiens) (O15520 whole entry, looked up): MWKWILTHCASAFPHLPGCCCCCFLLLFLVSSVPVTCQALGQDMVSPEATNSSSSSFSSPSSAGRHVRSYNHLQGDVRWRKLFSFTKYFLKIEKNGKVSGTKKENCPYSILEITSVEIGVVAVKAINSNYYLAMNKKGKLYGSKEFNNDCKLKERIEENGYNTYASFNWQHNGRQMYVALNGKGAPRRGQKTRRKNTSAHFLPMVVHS
# [6] = tested on: glycogen synthase kinase-3 (GSK3A per assay name; protocol says GSK3B); assay: compounds binding glycogen synthase kinase-3 – biochemical, small-molecule microarray, 635 nm fluorescence, GSK3A, primary screen (AID 1103); details: fluorescence 635 nm, higher = more signal; also: the record names both GSK3A and GSK3B
# [7] = biological target: Epidermal growth factor receptor (Homo sapiens) (UniProt P00533); assay: compounds binding epidermal growth factor receptor – biochemical, small-molecule microarray, 635 nm fluorescence, primary screen (AID 1104); details: EGFR binding, higher = more signal;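 also: score merges 667 nm emission intensity with spot signal to noise over triplicate slides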
# Sequence of Epidermal growth factor receptor (Homo sapiens) (P00533 whole entry, looked up): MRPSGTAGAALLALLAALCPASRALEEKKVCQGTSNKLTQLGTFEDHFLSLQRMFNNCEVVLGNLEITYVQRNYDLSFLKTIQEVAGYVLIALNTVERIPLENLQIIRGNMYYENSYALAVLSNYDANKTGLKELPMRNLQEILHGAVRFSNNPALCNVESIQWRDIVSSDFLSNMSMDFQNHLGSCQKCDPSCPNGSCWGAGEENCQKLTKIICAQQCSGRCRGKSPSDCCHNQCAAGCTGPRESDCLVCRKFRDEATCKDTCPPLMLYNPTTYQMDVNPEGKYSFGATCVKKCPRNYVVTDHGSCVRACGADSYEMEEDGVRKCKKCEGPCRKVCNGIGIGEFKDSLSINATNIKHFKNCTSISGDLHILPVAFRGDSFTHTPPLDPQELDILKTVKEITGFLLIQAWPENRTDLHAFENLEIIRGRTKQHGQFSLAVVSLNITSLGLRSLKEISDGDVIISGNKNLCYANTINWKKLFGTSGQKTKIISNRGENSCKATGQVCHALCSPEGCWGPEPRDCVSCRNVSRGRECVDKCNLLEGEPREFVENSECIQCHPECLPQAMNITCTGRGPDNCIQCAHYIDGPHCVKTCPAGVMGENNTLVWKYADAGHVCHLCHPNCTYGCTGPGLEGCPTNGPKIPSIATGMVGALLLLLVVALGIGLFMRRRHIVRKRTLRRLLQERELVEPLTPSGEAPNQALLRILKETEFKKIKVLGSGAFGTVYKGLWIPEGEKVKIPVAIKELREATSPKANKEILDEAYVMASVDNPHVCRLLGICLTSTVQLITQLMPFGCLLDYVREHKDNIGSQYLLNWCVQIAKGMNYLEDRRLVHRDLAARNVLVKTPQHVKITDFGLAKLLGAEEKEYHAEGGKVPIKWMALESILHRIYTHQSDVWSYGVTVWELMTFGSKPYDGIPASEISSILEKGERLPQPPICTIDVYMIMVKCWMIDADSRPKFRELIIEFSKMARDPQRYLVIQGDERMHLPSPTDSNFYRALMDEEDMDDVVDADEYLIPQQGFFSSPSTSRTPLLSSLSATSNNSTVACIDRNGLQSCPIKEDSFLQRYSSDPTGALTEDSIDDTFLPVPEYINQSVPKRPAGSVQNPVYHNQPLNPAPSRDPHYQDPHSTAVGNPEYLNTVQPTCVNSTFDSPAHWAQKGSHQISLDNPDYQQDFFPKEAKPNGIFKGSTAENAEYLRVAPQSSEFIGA
# [8] = biological target: Follistatin-related protein 3 (Homo sapiens) (UniProt O95633); assay: compounds binding follistatin-related protein 3 – biochemical, small-molecule microarray, 635 nm fluorescence, primary screen (AID 1105); details: FSTL3 binding, higher = more signal;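 also: score merges emission near 667 nm and signal to noise per printed spot across three slides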
# Sequence of Follistatin-related protein 3 (Homo sapiens) (O95633 whole entry, looked up): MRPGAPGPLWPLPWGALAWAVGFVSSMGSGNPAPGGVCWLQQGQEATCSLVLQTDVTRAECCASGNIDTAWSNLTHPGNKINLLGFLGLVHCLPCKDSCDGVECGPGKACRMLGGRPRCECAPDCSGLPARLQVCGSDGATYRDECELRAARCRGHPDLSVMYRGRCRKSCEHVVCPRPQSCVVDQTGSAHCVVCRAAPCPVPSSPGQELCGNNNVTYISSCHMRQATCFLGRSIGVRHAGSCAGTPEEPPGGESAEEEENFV
# [9] = biological target: Dickkopf-related protein 1 (Homo sapiens) (UniProt O94907); assay: small molecules binding DKK1 protein – biochemical, small-molecule microarray, 635 nm fluorescence scan, primary screen (AID 1106); details: higher = more signal;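 also: score merges emission near 667 nm with signal to noise over three replicate slides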
# Sequence of Dickkopf-related protein 1 (Homo sapiens) (O94907 whole entry, looked up): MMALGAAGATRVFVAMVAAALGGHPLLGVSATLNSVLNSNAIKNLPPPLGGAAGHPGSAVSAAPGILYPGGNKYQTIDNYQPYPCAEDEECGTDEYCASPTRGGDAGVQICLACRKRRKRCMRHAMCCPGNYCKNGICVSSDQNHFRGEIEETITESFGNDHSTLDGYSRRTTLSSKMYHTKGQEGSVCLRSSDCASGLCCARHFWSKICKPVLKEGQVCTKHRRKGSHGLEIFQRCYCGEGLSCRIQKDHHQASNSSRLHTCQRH
# [10] = tested on: Inhibin beta A chain (activin A); assay: small molecules binding activin A – biochemical, small-molecule microarray, 635 nm fluorescence scan, primary screen (AID 1107); details: INHBA, higher = more signal;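 also: mouse activin A protein probed at 4.33 µg/mL on printed slides; score merges bound-protein fluorescence near 667 nm with spot signal-to-noise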
# [11] = tested on: Human papillomavirus type 1a protein E7 (residues 44-93); assay: small molecules binding HPV E7 44-93 – biochemical, small-molecule microarray, residues 44-93, 635 nm fluorescence, primary screen (AID 1108); details: fluorescence 635 nm, higher = more signal;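 also: E7 fragment applied at 1 µg/mL in TBST for 1 h at 4 C; score combines spot fluorescence with its signal to noise ratio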
# [12] = hepatitis C replication reporter changes, two-sided – Huh7 cells, luciferase reporter, HCV replication inhibitor project, primary screen (AID 1109); details: Huh7 HCV replicon luciferase reporter, 48 h; higher = more signal;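 also: huh7 hepatoma cells harbouring a luciferase neomycin HCV replicon reporter; luciferase luminescence as measure of HCV replicon replication; test concentration not given here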
# [13] = biological target: Left-right determination factor 2 (Homo sapiens) (UniProt O00292); assay: small molecules binding LEFTY2 protein – biochemical, small-molecule microarray, 635 nm fluorescence scan, primary screen (AID 1110); details: higher = more signal
# Sequence of Left-right determination factor 2 (Homo sapiens) (O00292 whole entry, looked up): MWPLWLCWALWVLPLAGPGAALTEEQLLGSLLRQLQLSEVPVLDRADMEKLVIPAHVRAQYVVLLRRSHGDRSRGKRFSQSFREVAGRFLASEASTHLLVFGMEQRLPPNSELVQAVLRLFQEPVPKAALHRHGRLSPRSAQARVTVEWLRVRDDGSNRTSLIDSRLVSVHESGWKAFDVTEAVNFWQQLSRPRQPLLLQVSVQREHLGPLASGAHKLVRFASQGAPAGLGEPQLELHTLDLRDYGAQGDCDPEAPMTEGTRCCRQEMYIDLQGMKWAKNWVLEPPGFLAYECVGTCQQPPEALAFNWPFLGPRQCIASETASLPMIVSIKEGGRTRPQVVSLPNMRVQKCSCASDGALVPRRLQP
# [14] = biological target: Calmodulin-1 (Homo sapiens) (UniProt P0DP23); assay: small molecules binding calmodulin-1 with EGTA – biochemical, small-molecule microarray, Cy5-labelled CALM1, profiling panel (AID 1111); details: Cy5-CALM1 binding fluorescence, higher = more signal;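 also: labelled calmodulin applied in Tris saline Tween buffer holding calcium plus EGTA and DTT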
# [15] = biological target: Calmodulin-1 (Homo sapiens) (UniProt P0DP23); assay: small molecules binding Ca-loaded calmodulin-1 – biochemical, small-molecule microarray, Cy5-labelled CALM1, plus calcium, artefact control for SMM control-protein annotation, profiling panel (AID 1112); details: Cy5-CALM1 binding fluorescence, higher = more signal;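 also: score merges spot fluorescence with signal to noise from triplicate slides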
# [16] = probe aWnt5a binding to arrayed compounds – biochemical, biotinylated probe, 635/667 nm fluorescence, primary screen (AID 1113); details: small-molecule microarray, higher = more signal;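 also: score merges 667 nm fluorescence intensity with signal-to-noise per printed feature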
# [17] = probe aShh binding to arrayed compounds – biochemical, biotinylated probe, 635/667 nm fluorescence, primary screen (AID 1114); details: small-molecule microarray, higher = more signal;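 also: probe is biotin-labelled aShh protein from a stem cell growth factor screen; measures binding of labelled protein to compounds printed on the slide; score merges feature fluorescence at 667 nm with signal-to-noise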
# [18] = probe aNog binding to arrayed compounds – biochemical, biotinylated probe, 635/667 nm fluorescence, primary screen (AID 1115); details: small-molecule microarray, higher = more signal;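 also: probe is biotinylated aNog protein used at 0.15 µg/mL for 1 h at 4 C; z-score combines 667 nm fluorescence of each spot with its signal to noise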
# [19] = biological target: Torsin-1A-interacting protein 1 (Homo sapiens) (UniProt Q5JTV8); assay: compound microarray binding of lysate hLAP1 – cell lysate, small-molecule microarray, COS7 lysate, 635/667 nm fluorescence, primary screen (AID 1116); details: 635 nm fluorescence, higher = more signal
# Sequence of Torsin-1A-interacting protein 1 (Homo sapiens) (Q5JTV8 whole entry, looked up): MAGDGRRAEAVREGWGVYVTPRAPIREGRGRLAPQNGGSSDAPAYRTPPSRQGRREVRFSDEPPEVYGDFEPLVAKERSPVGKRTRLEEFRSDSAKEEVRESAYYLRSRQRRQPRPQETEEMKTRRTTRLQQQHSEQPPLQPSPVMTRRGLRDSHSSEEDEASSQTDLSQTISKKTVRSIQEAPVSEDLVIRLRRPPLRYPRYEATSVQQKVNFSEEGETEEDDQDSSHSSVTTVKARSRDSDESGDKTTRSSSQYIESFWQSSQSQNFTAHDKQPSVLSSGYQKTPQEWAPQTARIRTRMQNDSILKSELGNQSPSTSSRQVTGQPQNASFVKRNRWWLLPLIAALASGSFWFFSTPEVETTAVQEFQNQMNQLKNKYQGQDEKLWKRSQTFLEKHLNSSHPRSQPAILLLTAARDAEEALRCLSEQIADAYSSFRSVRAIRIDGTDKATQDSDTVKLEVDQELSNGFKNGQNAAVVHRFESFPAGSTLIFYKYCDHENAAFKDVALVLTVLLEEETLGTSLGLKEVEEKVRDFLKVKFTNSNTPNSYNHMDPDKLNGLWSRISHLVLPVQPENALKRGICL
# [20] = biological target: Alpha-bungarotoxin (Bungarus multicinctus) (UniProt P60615); assay: compounds binding labelled alpha-BTX control protein – biochemical, small-molecule microarray, Alexa647 label, 635/667 nm fluorescence, artefact control for SMM control protein annotation, profiling panel (AID 1117); details: alpha-BTX-A647 binding fluorescence, higher = more signal
# Sequence of Alpha-bungarotoxin (Bungarus multicinctus) (P60615 whole entry, looked up): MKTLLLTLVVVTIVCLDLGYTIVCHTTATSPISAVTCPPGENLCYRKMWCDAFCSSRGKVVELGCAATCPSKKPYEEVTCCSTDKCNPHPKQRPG
SMILES,composite z-score [1],composite z-score [2],composite z-score [3],z-score [4],composite z-score [5],composite z-score [6],composite z-score [7],composite z-score [8],composite z-score [9],composite z-score [10],composite z-score [11],z-score [12],composite z-score [13],composite z-score [14],composite z-score [15],composite z-score [16],composite z-score [17],composite z-score [18],composite z-score [19],composite z-score [20]
CC(C)NC(=O)[C@@H]1c2ccccc2C(=O)N(C2CCCCC2)[C@H]1c1ccc(CO)cc1,0.576,0.678,0.919,0.0672 (inactive),0.902,0.889,0.101,0.28,-0.161,0.445,1.13,-1.48,0.0474,0.166,0.808,0.0279,-0.195,0.342,0.416,1.01
CCCNC(=O)[C@@]1(C)c2ccccc2C(=O)N(C(C)C)[C@H]1c1ccc(CO)cc1,1.2,0.695,1.09,0.208 (inactive),-0.668,-0.743,-1.14,-0.737,-0.612,-0.105,-0.0794,-1.99,-1.28,-0.58,-0.145,-0.212,-0.262,-0.0172,-0.109,-0.731
[N-]=[N+]=Nc1ccccc1[C@@H]1OC(c2ccc(OCCCO)cc2)=N[C@]1(CCS(=O)(=O)c1ccccc1)C(=O)O,1.25,0.541,0.54,-1.27 (inactive),1.11,1.29,0.452,1.44,0.227,1.31,1.42,0.666,0.459,1.35,0.304,0.383,-0.0146,-0.0345,0.677,1.55
CN1C(=O)C2C(C1=O)C1C=C(c3ccc(CO)cc3)C2C(C2CC2)N1Cc1cc2c(cc1Br)OCO2 (stereo not given),1.65,0.0878,0.886,0.0287 (inactive),0.966,1.14,0.482,1.22,0.334,1.22,1.36,-1.11,0.72,1.68,0.6,-0.027,-0.0866,1.04,2.24,1.73
O=C1OCCC/C=C\[C@H]2OC34C=CCN(Cn5nnc6ccccc65)C(=O)[C@H]3N(CCCO)C(=O)[C@@H]4C12 (stereo not given in full),0.649,-0.282,0.741,0.288 (inactive),-1.34,-0.556,-1.43,-0.921,-1.16,-0.0648,0.692,-1.01,-2,-0.44,0.458,-0.191,0.0952,0.574,2.11,-1.75
CC(=O)NCCCC[C@@H]1NC(=O)[C@@H]2C[C@H](C(=O)NCCCCCC[N+](C)(C)C)[C@H](c3cccc(OCCO)c3)N2C1=O,1.13,-0.145,-0.0962,-0.0513 (inactive),1.23,1.27,0.341,1.25,1.45,0.811,1.39,0.625,0.996,-0.145,-0.711,0.158,0.0181,-0.0585,1.05,1.75
C=CCOC(=O)[C@@H]1[C@H]2C(=O)O[C@H](c3ccccc3)[C@H](c3ccccc3)N2[C@H](c2ccc(OCCOC(=O)[C@H]3C[C@H]4C(=O)N[C@@H](CC(C)C)C(=O)N4[C@H]3c3cccc(OCCO)c3)cc2)[C@@]12C(=O)Nc1ccc(I)cc12,1.41,0.169,-0.135,-0.835 (inactive),1.23,1.32,0.694,1.25,0.836,0.255,1.44,-1.34,0.697,0.896,0.163,-0.0721,0.337,0.0852,0.921,2.52
Cc1ccc(N2C(=O)c3ccccc3[C@@H](C(=O)NC(C)C)[C@@H]2c2ccc(CO)cc2)nc1,1.87,0.167,0.61,0.245 (inactive),0.121,-0.0399,-0.416,-0.64,-0.32,0.726,-0.191,-0.301,0.0413,-0.973,-0.754,0.0101,-0.291,-0.493,2.09,-0.719
